PubChem BioAssay AID493168 (National Center for Advancing Translational Sciences (NCATS), 2011)
Records with an inconclusive call do not appear. The source made the active and inactive calls. Calls follow the shape of the dose curve; as a rule, active = well fitted inhibition curve with a large enough effect; inconclusive = small, poorly fitted or top-dose-only effect, or effect the other way; inactive = flat fitted curve, though single readings scatter.

Each molecule was assayed against Ubiquitin carboxyl-terminal hydrolase 2 (Homo sapiens) (UniProt O75604) (assay: Confirmation Assay for Inhibitors of Ubiquitin-specific Protease USP2a Using CHOP2 as the Reporter). Details: USP2 core, Ub-CHOP2 coupled reporter fluorescence; series mostly up to 38.3 µM.
Ubiquitin carboxyl-terminal hydrolase 2 (Homo sapiens), sequence (O75604 whole entry, looked up): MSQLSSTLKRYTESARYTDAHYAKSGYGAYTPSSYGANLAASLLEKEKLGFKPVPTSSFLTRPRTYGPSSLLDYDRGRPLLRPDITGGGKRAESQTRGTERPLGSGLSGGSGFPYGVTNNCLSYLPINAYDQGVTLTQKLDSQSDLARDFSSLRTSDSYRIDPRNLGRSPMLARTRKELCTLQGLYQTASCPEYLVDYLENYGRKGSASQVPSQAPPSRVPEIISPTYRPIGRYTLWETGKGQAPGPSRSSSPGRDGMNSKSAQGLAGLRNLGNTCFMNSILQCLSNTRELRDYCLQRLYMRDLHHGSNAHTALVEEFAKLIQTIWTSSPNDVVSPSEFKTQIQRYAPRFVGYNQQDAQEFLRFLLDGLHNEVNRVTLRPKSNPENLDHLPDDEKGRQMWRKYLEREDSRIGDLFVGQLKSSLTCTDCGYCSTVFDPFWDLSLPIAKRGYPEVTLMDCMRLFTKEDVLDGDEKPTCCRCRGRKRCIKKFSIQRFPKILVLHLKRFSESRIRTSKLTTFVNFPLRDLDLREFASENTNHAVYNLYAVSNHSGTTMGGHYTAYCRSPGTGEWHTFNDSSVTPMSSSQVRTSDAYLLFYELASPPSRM
In short: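 USP2 core (10 nM final) was preincubated with compound for 30 min at RT in Tris-HCl pH 8.0, CaCl2, beta-mercaptoethanol, CHAPS. Ub-CHOP2 and reporter substrate (25 nM final each) were added, and fluorescence (Ex 485/Em 531 nm) was read after 60 min.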
Also: nearly all actives have a fitted effect of over 55% in size.

Potency, inactive:
CNc1sc(C(=O)c2ccc(F)cc2)c(N)c1-c1nc2ccccc2s1
C[C@@H]1CN([C@H](C)CO)C(=O)c2cc(NS(=O)(=O)c3ccc(F)cc3)ccc2O[C@@H]1CN(C)Cc1ccc(Cl)c(Cl)c1
Cc1ccc(Nc2nc(N)nc(CN3CCN(C(=O)c4ccco4)CC3)n2)cc1Cl
O=C(CC1Oc2ccccc2NC1=O)NCc1ccc(Cl)cc1 (stereo unspecified)
O=C1CS/C(=C/C(=O)c2ccccc2)N1
S=c1[nH]nc(-c2cc(-c3ccco3)[nH]n2)n1-c1cccc2ccccc12
COc1ccc(NC(=O)CSc2nnc(-c3ccccc3Cl)n2Cc2ccco2)c(OC)c1
C=CC[C@H](CC(=O)N[C@H](CO)Cc1ccccc1)C(=O)N[C@@H](COC(=O)[C@@H](CC=C)CC(=O)OC(C)(C)C)Cc1c[nH]c2ccccc12
Cc1ccc(SCC(=O)Nc2ccc(C(=O)Nc3ccc(O)cc3)cc2)cc1
Oc1ccc(/C=N/NC(=S)N/N=C/c2ccc(O)cc2)cc1
COC1=CCC2([N+](=O)[O-])CN(CCO)CC1([N+](=O)[O-])C2 (stereo unspecified)
O=C(Nc1ccc(N2CCCC2)cc1)c1cccc(-c2cc3ccccc3oc2=O)c1
O=C(c1cccc(F)c1)N1CCN(S(=O)(=O)c2ccccc2)CC1
NC(=O)c1ncc(C(F)(F)F)cc1Oc1cccc(F)c1
CCC(=O)c1ccc(OCC(=O)NC2CCN(Cc3ccccc3)CC2)cc1
CCSc1nc(N2CCCCC2)c2c(c1C#N)CCCC2
